In PubChem BioAssay (EPA / NIEHS):
Inconclusive results are not listed. Activity calls are given as the source filed them. Rule for the calls, unless noted: active = hit-call score of the fitted dose curve at least 0.9, where 1 is the maximum; inactive = score below 0.9.

Experiments:
[1] = biological target: Glucocorticoid receptor (Homo sapiens) (UniProt P04150); assay: ATG_GR_TRANS: Attagene TRANS-FACTORIAL HepG2 Assay for human Glucocorticoid Receptor (GR) (AID 2282978; active = hit-call score of the fitted dose curve at least 0.9, where 1 is the maximum;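 note: activators score as hits since higher reporter transcript over DMSO is fitted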); details: HepG2 Attagene TRANS GR reporter, mRNA transcription
Glucocorticoid receptor (Homo sapiens), sequence (P04150 whole entry, looked up, the tested form may be a part): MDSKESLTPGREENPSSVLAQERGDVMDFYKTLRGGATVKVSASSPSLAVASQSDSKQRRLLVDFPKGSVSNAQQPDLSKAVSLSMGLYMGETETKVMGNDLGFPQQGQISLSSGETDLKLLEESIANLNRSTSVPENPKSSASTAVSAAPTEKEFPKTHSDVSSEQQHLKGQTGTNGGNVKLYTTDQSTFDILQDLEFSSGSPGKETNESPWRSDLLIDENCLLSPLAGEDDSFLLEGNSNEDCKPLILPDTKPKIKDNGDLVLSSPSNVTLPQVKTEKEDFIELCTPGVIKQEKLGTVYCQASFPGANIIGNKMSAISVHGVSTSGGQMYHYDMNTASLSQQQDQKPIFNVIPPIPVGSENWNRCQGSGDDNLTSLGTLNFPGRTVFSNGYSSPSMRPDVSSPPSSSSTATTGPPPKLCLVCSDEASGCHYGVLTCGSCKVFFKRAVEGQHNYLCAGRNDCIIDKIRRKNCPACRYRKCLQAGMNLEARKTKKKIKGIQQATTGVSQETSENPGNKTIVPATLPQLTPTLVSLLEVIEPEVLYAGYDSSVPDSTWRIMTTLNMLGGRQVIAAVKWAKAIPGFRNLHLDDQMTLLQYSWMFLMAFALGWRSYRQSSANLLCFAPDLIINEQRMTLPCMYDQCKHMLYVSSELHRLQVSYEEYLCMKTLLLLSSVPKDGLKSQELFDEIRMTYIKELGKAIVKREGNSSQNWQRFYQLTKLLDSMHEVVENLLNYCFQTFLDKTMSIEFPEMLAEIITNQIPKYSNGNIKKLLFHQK
How it was run: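 Transiently transfected HepG2 cells express chimeric NR-GAL4 proteins acting on GAL4-UAS reporter units. Compounds are applied for 24 h. mRNA induction over DMSO is measured by capillary electrophoresis.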

[2] = biological target: Bile acid receptor (Homo sapiens) (UniProt Q96RI1); assay: ATG_FXR_TRANS: Attagene TRANS-FACTORIAL HepG2 Assay for Farnesoid X Receptor (FXR) (AID 2282979; active = hit-call score of the fitted dose curve at least 0.9, where 1 is the maximum;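 note: hits raise reporter mRNA above DMSO so AC50 marks FXR activation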); details: HepG2 Attagene TRANS FXR-GAL4 reporter transcription
How it was run: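 Read-out: fluorescent reporter transcripts quantified by capillary electrophoresis after RT-PCR of total RNA. Source cells were HepG2 transiently carrying chimeric NR-GAL4 plus GAL4-UAS reporter units, dosed 24 h. Activity fitted upward relative to DMSO baseline.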

[3] = biological target: Oxysterols receptor LXR-alpha (Homo sapiens) (UniProt Q13133); assay: ATG_LXRa_TRANS: Attagene TRANS-FACTORIAL HepG2 Assay for human Liver X Receptor alpha (LXRa) (AID 2282980; active = hit-call score of the fitted dose curve at least 0.9, where 1 is the maximum); details: HepG2 Attagene TRANS reporter, LXRa transactivation
Oxysterols receptor LXR-alpha (Homo sapiens), sequence (Q13133 whole entry, looked up, the tested form may be a part): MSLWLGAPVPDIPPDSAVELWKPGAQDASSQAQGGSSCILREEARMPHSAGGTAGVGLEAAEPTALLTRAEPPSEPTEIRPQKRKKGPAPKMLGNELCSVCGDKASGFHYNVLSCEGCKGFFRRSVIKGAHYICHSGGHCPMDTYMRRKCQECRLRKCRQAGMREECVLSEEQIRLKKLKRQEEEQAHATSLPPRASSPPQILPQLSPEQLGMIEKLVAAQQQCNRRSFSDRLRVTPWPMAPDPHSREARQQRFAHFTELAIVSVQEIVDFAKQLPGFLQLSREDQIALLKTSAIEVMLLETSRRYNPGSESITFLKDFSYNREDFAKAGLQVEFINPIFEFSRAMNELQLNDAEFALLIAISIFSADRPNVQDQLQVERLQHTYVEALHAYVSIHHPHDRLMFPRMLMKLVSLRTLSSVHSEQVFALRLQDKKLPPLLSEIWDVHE
How it was run: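 Read-out: reporter transcript levels by RT-PCR plus capillary electrophoresis, fluorescence intensity. Transiently transfected HepG2, exogenous NR-GAL4 chimera, GAL4-UAS reporters; 24 h compound exposure. Activity = increase over DMSO negative control.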

[4] = biological target: Oxysterols receptor LXR-beta (Homo sapiens) (UniProt P55055); assay: ATG_LXRb_TRANS: Attagene TRANS-FACTORIAL HepG2 Assay for human Liver X Receptor beta (LXRb) (AID 2282981; active = hit-call score of the fitted dose curve at least 0.9, where 1 is the maximum); details: HepG2 Attagene TRANS GAL4-LXRb reporter, mRNA
Oxysterols receptor LXR-beta (Homo sapiens), sequence (P55055 whole entry, looked up, the tested form may be a part): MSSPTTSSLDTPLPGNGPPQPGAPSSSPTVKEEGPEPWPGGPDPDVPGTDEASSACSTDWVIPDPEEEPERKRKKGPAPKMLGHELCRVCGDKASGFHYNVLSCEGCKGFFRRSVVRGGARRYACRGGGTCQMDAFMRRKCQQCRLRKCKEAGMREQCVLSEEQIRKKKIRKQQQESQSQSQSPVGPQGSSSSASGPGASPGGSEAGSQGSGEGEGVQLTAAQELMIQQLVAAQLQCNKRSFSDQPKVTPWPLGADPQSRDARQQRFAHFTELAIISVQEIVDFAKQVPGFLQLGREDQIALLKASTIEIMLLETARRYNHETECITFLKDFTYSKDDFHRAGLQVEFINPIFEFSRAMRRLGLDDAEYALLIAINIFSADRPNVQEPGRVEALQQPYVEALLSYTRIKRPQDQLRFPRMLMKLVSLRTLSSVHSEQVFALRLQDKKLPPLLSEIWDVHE
How it was run: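 Gain-of-signal mRNA reporter endpoint, DMSO as negative control. Transiently transfected HepG2 cells carrying the NR-Gal4 chimera and GAL4-UAS reporter units were treated 24 h; transcripts quantified by RT-PCR and capillary electrophoresis fluorescence.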

[5] = biological target: Hepatocyte nuclear factor 4-alpha (Homo sapiens) (UniProt P41235); assay: ATG_HNF4a_TRANS: Attagene TRANS-FACTORIAL HepG2 Assay for human Hepatocyte Nuclear Factor 4 alpha (HNF4a) (AID 2282982; active = hit-call score of the fitted dose curve at least 0.9, where 1 is the maximum); details: HepG2 HNF4a transactivation reporter, mRNA readout
Hepatocyte nuclear factor 4-alpha (Homo sapiens), sequence (P41235 whole entry, looked up, the tested form may be a part): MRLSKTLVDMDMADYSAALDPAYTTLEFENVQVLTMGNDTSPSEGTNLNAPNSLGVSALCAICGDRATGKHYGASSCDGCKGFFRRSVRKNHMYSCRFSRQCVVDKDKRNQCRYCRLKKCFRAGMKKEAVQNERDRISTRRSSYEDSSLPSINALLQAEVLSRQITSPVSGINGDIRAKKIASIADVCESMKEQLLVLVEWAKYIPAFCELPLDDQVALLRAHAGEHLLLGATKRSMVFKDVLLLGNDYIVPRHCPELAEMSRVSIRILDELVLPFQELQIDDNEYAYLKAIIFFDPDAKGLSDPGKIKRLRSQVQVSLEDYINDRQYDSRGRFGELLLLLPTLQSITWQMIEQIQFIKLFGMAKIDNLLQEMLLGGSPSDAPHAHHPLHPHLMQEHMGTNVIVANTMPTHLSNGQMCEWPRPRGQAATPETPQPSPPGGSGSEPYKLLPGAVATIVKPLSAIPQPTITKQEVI
How it was run: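 Gain-of-signal mRNA induction, relative to DMSO vehicle, was read after 24 h compound treatment of HepG2 cells bearing transfected GAL4-UAS reporters. Detection used RT-PCR, 6-FAM primer extension and capillary electrophoresis.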

[6] = ATG_M_06_TRANS: Attagene TRANS-FACTORIAL HepG2 Assay for M06 Transcription Factor (Internal Marker) (AID 2282983; active = hit-call score of the fitted dose curve at least 0.9, where 1 is the maximum); details: HepG2 Attagene TRANS M06 internal marker reporter
How it was run: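 After a 24 h chemical treatment of transfected HepG2, RNA underwent DNase I treatment, reverse transcription and reporter-specific PCR; labelled, HpaI-digested products were sized by capillary electrophoresis. Signal increase relative to DMSO defined activity.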

[7] = ATG_M_32_TRANS: Attagene TRANS-FACTORIAL HepG2 Assay for M32 Transcription Factor (Internal Marker) (AID 2282984; active = hit-call score of the fitted dose curve at least 0.9, where 1 is the maximum;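 note: transcript level of a background control reporter unit measured by RT-PCR and capillary electrophoresis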); details: HepG2 Attagene TRANS M32 internal marker reporter
How it was run: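 Capillary electrophoresis of 6-FAM-labelled reporter fragments gives the signal; data fitted for gain over DMSO negative control. Source: HepG2 cells bearing transient multiple reporter transcription units, 24 h exposure.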

[8] = biological target: Transcriptional activator Myb (Homo sapiens) (UniProt P10242); assay: ATG_Myb_CIS: Attagene CIS-FACTORIAL HepG2 Assay for human Myeloblastosis (Myb) Proto-Oncogene Transcription Factor (AID 2282986); details: HepG2 Attagene CIS-FACTORIAL Myb reporter transcription; actives raise or lower the signal
Transcriptional activator Myb (Homo sapiens), sequence (P10242 whole entry, looked up): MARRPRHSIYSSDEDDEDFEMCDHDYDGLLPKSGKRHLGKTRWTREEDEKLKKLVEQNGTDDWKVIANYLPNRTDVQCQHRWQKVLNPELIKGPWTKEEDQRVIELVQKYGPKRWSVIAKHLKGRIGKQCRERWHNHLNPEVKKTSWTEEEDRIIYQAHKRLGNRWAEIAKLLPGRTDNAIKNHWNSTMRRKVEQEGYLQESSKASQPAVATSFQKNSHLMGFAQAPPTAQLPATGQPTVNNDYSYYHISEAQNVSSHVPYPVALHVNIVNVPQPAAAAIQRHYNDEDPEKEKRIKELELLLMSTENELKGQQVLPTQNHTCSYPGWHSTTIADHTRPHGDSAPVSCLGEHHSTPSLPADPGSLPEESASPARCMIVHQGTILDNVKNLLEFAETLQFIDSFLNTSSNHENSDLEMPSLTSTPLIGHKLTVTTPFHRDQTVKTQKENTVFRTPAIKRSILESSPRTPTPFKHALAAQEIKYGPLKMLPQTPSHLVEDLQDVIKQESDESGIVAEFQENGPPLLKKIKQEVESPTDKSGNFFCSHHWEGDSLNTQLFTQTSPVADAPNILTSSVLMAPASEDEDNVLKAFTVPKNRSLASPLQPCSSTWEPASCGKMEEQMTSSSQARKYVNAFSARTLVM
How it was run: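 Using HepG2 liver cells bearing transiently transfected cis-promoter reporter constructs, the assay measures induction or loss of reporter mRNA after 24 hours of dosing. Detection used fluorescently labeled RT-PCR products separated by capillary electrophoresis.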

[9] = biological target: Nuclear respiratory factor 1 (Homo sapiens) (UniProt Q16656); assay: ATG_NRF1_CIS: Attagene CIS-FACTORIAL HepG2 Assay for human Nuclear Respiratory Factor 1 (NRF1) Orphan Gene (AID 2282987); details: HepG2 NRF1 cis-element reporter, Attagene multiplex; actives raise or lower the signal
Nuclear respiratory factor 1 (Homo sapiens), sequence (Q16656 whole entry, looked up): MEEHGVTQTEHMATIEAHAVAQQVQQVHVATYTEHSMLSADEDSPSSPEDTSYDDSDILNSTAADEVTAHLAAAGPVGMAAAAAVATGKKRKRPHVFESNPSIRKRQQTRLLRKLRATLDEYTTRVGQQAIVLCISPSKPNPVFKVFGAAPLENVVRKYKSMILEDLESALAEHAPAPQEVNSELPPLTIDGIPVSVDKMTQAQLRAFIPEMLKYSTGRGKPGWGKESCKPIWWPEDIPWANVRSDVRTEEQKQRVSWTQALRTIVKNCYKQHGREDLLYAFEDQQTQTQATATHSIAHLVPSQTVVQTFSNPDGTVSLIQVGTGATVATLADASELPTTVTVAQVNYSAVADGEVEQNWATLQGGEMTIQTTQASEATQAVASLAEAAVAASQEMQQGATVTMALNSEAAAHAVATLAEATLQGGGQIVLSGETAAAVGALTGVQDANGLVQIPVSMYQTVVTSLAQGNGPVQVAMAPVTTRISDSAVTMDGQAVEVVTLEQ
How it was run: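 Reporter mRNA induction or loss in HepG2 cells after 24 h dosing; cis-regulated reporter constructs report endogenous transcription-factor activity. Quantified by RT-PCR/capillary electrophoresis fluorescence, DMSO-referenced.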

[10] = ATG_NFI_CIS: Attagene CIS-FACTORIAL HepG2 Assay for human Nuclear Factor I (NFI) (AID 2282989); details: HepG2 cis-regulatory reporter, NFI response element transcription; actives raise or lower the signal
How it was run: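 Multiplexed cis-reporter system in human HepG2 cells reports native TF activity as reporter mRNA induction 24 h post-dose. Fragments labelled with 6-FAM, HpaI-digested and resolved by capillary electrophoresis; activity fitted both directions versus DMSO.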

[11] = biological target: Myc proto-oncogene protein (Homo sapiens) (UniProt P01106); assay: ATG_Myc_CIS: Attagene CIS-FACTORIAL HepG2 Assay for human Myelocytomatosis (Myc) Proto-Oncogene Transcription Factor (AID 2282990); details: HepG2, Attagene cis-reporter transcription factor activity; actives raise or lower the signal
Myc proto-oncogene protein (Homo sapiens), sequence (P01106 whole entry, looked up): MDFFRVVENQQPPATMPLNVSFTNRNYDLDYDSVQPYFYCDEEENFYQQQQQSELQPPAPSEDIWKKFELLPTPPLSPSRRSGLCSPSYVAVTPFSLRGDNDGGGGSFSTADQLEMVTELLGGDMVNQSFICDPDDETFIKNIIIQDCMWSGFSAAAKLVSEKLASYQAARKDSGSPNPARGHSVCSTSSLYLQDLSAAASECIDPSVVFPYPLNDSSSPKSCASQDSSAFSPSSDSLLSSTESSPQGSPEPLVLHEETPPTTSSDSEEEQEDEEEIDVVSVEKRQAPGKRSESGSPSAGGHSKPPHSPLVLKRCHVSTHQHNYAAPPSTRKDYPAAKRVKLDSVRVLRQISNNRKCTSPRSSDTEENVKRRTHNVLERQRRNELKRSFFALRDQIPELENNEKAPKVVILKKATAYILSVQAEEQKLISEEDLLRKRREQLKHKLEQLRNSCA
How it was run: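 Transiently transfected HepG2 cells bearing cis-promoter reporter units for endogenous transcription factors; 24 h exposure. Reporter mRNA measured by RT-PCR, 6-FAM primer extension, HpaI cut and capillary electrophoresis; bidirectional fit relative to DMSO.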

[12] = ATG_NF_kB_CIS: Attagene CIS-FACTORIAL HepG2 Assay for human Nuclear Factor Kappa B (NF-kB) (AID 2282991); details: HepG2 Attagene cis-factorial NF-kB reporter mRNA; actives raise or lower the signal
How it was run: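 DMSO served as negative control and baseline for bidirectional curve fitting. Transiently transfected HepG2 cells were dosed for 24 h, then reporter transcripts were measured by RT-PCR with capillary electrophoresis detection.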

[13] = ATG_NRF2_ARE_CIS: Attagene CIS-FACTORIAL HepG2 Assay for human Nuclear Factor Erythroid 2 Related Factor 2 (NFR2) response to Antioxidant Response Elements (ARE) (AID 2282992); details: HepG2 Attagene ARE/NRF2 reporter, transcription factor activity; actives raise or lower the signal;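 for AC50: reporter mRNA level measured by RT-PCR and capillary electrophoresis fluorescence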
How it was run: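 HepG2 cells transiently transfected with multiplexed cis-regulated reporter transcription units measure endogenous transcription factor activity. Reporter mRNA at 24 h is quantified by RT-PCR, fluorescent labelling and capillary electrophoresis, with bidirectional fitting relative to DMSO.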

[14] = ATG_Oct_MLP_CIS: Attagene CIS-FACTORIAL HepG2 Assay for human Octamer-Binding Transcription Factor (Oct) (AID 2282993); details: HepG2 Attagene cis-factorial Oct reporter, mRNA; actives raise or lower the signal
How it was run: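 After 24 h compound exposure, transfected HepG2 cells were lysed for total RNA; reporter-specific cDNA was PCR-amplified, fluorescently labelled and sized by capillary electrophoresis. Bidirectional curve fitting used DMSO as baseline.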

[15] = biological target: Cellular tumor antigen p53 (Homo sapiens) (UniProt P04637); assay: ATG_p53_CIS: Attagene CIS-FACTORIAL HepG2 Assay for human p53 Transcription Factor (AID 2282994); details: HepG2 p53 cis-element reporter, Attagene mRNA; actives raise or lower the signal
Cellular tumor antigen p53 (Homo sapiens), sequence (P04637 whole entry, looked up): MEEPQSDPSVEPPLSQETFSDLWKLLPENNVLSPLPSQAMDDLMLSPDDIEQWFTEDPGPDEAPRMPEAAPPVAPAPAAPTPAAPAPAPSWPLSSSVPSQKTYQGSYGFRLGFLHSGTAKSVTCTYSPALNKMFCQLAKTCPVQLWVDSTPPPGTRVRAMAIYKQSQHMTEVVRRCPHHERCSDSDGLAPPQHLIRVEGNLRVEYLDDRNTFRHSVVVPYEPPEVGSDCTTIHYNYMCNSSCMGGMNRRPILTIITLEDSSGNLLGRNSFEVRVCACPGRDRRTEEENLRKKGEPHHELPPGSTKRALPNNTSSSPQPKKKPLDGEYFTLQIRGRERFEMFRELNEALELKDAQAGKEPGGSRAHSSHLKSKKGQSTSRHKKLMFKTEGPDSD
How it was run: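 HepG2 cells transiently transfected with multiplexed cis-regulated reporter transcription units read endogenous TF activity. After 24 h compound exposure, reporter mRNA was quantified by RT-PCR, fluorescent labelling, HpaI digestion and capillary electrophoresis; bidirectional fits versus DMSO baseline.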

[16] = BSK_3C_TissueFactor: BioMAP Diversity Plus: 3C Assay for Tissue Factor Biomarker Activity (AID 2282997); details: BioMAP 3C HUVEC, tissue factor biomarker readout; actives raise or lower the signal
How it was run: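 Human vascular primary cells (umbilical vein endothelium) received test chemical; Tissue Factor was determined by ELISA at 24 h, and both gain and loss of signal versus DMSO were fitted.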

[17] = BSK_3C_uPAR: BioMAP Diversity Plus: 3C Assay for Urokinase-type plasminogen activator receptor (uPAR) Biomarker Activity (AID 2282998); details: BioMAP 3C HUVEC, uPAR biomarker ELISA; actives raise or lower the signal
How it was run: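 Values derive from bidirectional curve fitting relative to DMSO, which served as baseline of activity. uPAR was measured by ELISA in human umbilical vein endothelial primary cultures 24 h after compound addition.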

[18] = biological target: Estrogen-related receptor gamma (Homo sapiens) (UniProt P62508); assay: ATG_ERRg_TRANS: Attagene TRANS-FACTORIAL HepG2 Assay for human Estrogen-Related Receptor gamma (ERRg) (AID 2282977; active = hit-call score of the fitted dose curve at least 0.9, where 1 is the maximum;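 note: hits increase reporter signal over DMSO so potencies reflect activators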); details: HepG2 Attagene TRANS reporter, ERRg transactivation
Estrogen-related receptor gamma (Homo sapiens), sequence (P62508 whole entry, looked up, the tested form may be a part): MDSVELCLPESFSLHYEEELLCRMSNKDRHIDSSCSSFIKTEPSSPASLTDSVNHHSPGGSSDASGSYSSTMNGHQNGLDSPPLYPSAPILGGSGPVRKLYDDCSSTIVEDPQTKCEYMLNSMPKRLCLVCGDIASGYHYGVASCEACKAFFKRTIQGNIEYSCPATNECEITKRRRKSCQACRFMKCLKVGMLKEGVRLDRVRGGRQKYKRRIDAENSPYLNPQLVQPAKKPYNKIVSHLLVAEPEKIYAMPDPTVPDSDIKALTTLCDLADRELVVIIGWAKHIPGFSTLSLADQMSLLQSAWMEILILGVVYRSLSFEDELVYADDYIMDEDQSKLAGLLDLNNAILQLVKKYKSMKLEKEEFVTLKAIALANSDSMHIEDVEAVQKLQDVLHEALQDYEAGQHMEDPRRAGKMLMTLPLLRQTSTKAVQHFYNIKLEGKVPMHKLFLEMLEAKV
How it was run: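 HepG2 cells transiently transfected with multiplexed GAL4-UAS reporter units and chimeric NR-Gal4 constructs were exposed to test chemicals for 24 h. Reporter mRNA was measured by RT-PCR, 6-FAM primer extension, HpaI digestion and capillary electrophoresis; gain-of-signal versus DMSO.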

[19] = biological target: Nuclear receptor subfamily 4 group A member 2 (Homo sapiens) (UniProt P43354); assay: ATG_NURR1_TRANS: Attagene TRANS-FACTORIAL HepG2 Assay for human Nuclear Receptor Related Protein 1 (NURR1) (AID 2282985; active = hit-call score of the fitted dose curve at least 0.9, where 1 is the maximum); details: HepG2 Attagene TRANS reporter, mRNA readout
How it was run: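 HepG2 / transient MRTU transfection / 24 h compound exposure / RT-PCR + CE fluorescence of reporter mRNA / gain-of-signal vs DMSO.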

[20] = ATG_GAL4_TRANS: Attagene TRANS-FACTORIAL HepG2 Assay for GAL4 (Internal Marker) (AID 2282976; active = hit-call score of the fitted dose curve at least 0.9, where 1 is the maximum); details: HepG2 Attagene TRANS GAL4 internal marker reporter
How it was run: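 RT-PCR/capillary electrophoresis readout of reporter mRNA. HepG2, transient MRTU transfection (GAL4-UAS reporters), 24 h compound exposure. Background-control endpoint, positive direction vs DMSO baseline.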

Measured: AC50

CN1COCN(Cc2cnc(Cl)s2)C1=N[N+](=O)[O-]
not listed: [18] | [19] | [20]
inactive: all other assays above

CCOC(=O)COc1cc(-c2nn(C)c(OC(F)F)c2Cl)c(F)cc1Cl
not listed: [2] | [8] | [20]
inactive: all other assays above

N#CSCSC#N
active: [16] 5.49 µM | [17] 5.93 µM
not listed: [2] | [8] | [20]
inactive: all other assays above

CC(COc1ccc(Oc2ccccc2)cc1)Oc1ccccn1 (centres undefined)
active: [12] 13.8 µM | [13] 7.23 µM | [14] 13 µM | [17] 23.6 µM
not listed: [1] | [2] | [6] | [8] | [20]
inactive: all other assays above

CCCCSP(=O)(SCCCC)SCCCC
active: [8] 83.3 µM | [11] 83.2 µM | [13] 18.3 µM | [14] 11.8 µM | [17] 28.7 µM
not listed: [3] | [5] | [6] | [12] | [18] | [20]
inactive: all other assays above

COc1ccc(C(=CC(=O)N2CCOCC2)c2ccc(Cl)cc2)cc1OC
active: [13] 8.76 µM | [14] 13.8 µM | [17] 12.7 µM
not listed: [1] | [7] | [19]
inactive: all other assays above

Nc1nc(N)nc(NC2CC2)n1
not listed: [5] | [8] | [20]
inactive: all other assays above

Nc1c(Cl)cc([N+](=O)[O-])cc1Cl
active: [10] 50 µM | [12] 59.5 µM | [13] 41.1 µM | [14] 50 µM
not listed: [1] | [8] | [15] | [19] | [20]
inactive: all other assays above
